# In the library only some 10% were active in any assay of this set; here they are far more common.
# RORgamma inh = inhibitors of mouse ROR gamma transcriptional activity; P51450; Drosophila S2 Gal4-RORgamma UAS-luciferase reporter, 20 h; Potency, µM (doses to about 53.6 µM), for inactives: at the highest dose activity change, negative = inhibition, usual class: inhibitors; 5.4% of 310,000 active; also: % is scaled to controls: 0 for no effect and ±100 for the full control effect; nearly all actives have a fitted effect of over 60% in size
# Target sequence (P51450 whole entry, looked up, the tested form may be a part): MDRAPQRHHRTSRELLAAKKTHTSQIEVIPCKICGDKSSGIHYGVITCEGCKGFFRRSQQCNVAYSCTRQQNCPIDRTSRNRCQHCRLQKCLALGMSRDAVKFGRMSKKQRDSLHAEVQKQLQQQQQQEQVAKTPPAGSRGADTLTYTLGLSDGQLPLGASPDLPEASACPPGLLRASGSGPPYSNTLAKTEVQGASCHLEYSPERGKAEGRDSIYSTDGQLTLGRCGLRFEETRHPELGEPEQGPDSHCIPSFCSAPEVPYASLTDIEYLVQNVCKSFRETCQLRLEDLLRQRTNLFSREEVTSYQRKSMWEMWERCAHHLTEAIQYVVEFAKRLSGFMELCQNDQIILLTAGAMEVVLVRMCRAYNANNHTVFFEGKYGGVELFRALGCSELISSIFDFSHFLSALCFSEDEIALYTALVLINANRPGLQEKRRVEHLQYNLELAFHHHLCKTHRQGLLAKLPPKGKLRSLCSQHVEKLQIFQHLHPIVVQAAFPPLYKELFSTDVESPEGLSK
#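 ROR gamma transcriptional activity was tracked as Gal4-UAS luciferase output in stably transfected Drosophila Schneider cells, with compound added 1 hr before 700 uM copper sulfate induction and a 20 hr ambient-temperature incubation.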
# SW480 rereplic = induces DNA re-replication in SW480 colon adenocarcinoma cells; SW480 DNA re-replication, Hoechst DNA content imaging, 48 h; Potency, µM (top dose mostly 46.1 µM), inactives show at the top dose re-replication activation, most hits filed as activators; 1.8% of 340,000 active; AID 624297; also: % of control where 0% means no effect; nearly all actives have a fitted effect of over 55% in size
#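 Per well, 250 cells were exposed to pinned compound for 48 hr. Nuclear DNA was visualised with Hoechst (40 min, 37 C) and total object intensity recorded by fluorescence scanning.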
# VP16 counter = inhibits Gal4-VP16 luciferase reporter, ROR gamma counter-screen; Potency, µM (top dose mostly 53.6 µM), for the others: at the top dose activity, negative = inhibition, most hits filed as inhibitors; Drosophila S2 Gal4-VP16 UAS-luciferase, luminescence, 20 h; 3.5% of 310,000 active;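 also: Gal4-VP16 expression switched on by copper sulfate through the metallothionein promoter; % is scaled to controls: 0 for no effect and ±100 for the full control effect; nearly all actives have a fitted effect of over 50% in size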
# MCF10A rereplic = inducers of DNA re-replication in MCF 10A breast cells; Potency, µM (highest dose often 46.1 µM), for inactives: top-dose activity, positive = re-replication, usual class: activators; AID 624296; 2.9% of 350,000 active; MCF 10A DNA re-replication, Hoechst nuclear intensity, 48 h; also: % of control where 0% means no effect; nearly all actives have a fitted effect of over 50% in size
# ELG1 repair inh = blocks ELG1-dependent DNA repair in HEK293T cells; Potency, µM (titrated, usually from 46.1 µM), without a hit: at the highest dose activity change, negative = inhibition, usual class: inhibitors; HEK293T ELG1-luciferase reporter, luminescence, 16 h; DNA damage induced by 5-fluorouridine; 2.3% of 330,000 active; also: % is scaled to controls: 0 for no effect and ±100 for the full control effect; nearly all actives have a fitted effect of over 55% in size
#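 Reporter activity after DNA damage by 5-fluorouridine is monitored. Compound-treated cells incubate 16 hr at 37 °C, then ONE-Glo is added for 30 min before luminescence reading.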
# Numbers without * were called inactive; u = inconclusive; x = no result shown; ! = a repeat was not active. Calls follow the shape of the dose curve; as a rule, active = well fitted curve in the direction sought with a large enough effect; inconclusive = small, poorly fitted or top-dose-only effect, or another doubt; inactive = no such curve, though single readings can be large; an effect the other way counts as inactive or inconclusive. Potency is read from the fitted curve at half-maximal effect.
SMILES,RORgamma inh,SW480 rereplic,VP16 counter,MCF10A rereplic,ELG1 repair inh
CCOP(=O)(OCC)c1nc(-c2cccc3ccccc23)oc1N1CCOCC1,-6%,13%,-8%,u,u
C=C1C(=O)O[C@@H]2C[C@@H](C)[C@@H]3C=CC(=O)[C@@]3(C)[C@@H](OC(=O)CC(=O)O[C@H]3[C@@H]4C(=C)C(=O)O[C@@H]4C[C@@H](C)[C@@H]4C=CC(=O)[C@]43C)[C@H]12,1.1µM*,u,0.63µM*,u,u
CC(C)NS(=O)(=O)c1ccc(OCC(=O)N2CCN(Cc3ccc4c(c3)OCO4)CC2)c(Cl)c1,-24%,-2%,u,28%,12µM*
Cc1ccc(NC(=O)c2snnc2C)cc1Cl,11%,2%,22%,1%,u
CCOC(=O)C(=CNc1ccc(C(O)(C(=O)OCC)C(F)(F)F)cc1C)C(=O)OCC (configuration not stated),51%,-5%,2%,u,18µM*
Cc1cccc(CN2CCN(C(=O)Cc3ccccc3)CC2)c1,8%,-2%,14%,1%,-9%
CCC(COC(=O)NC)NC(=O)Oc1cccc(C)c1 (configuration not stated),0%,-77%,-5%,0%,u
O=[N+]([O-])/C=C/c1c(OCc2ccccc2)ccc2ccccc12,5.6µM*,x,4.5µM*,x,u
CCCCCn1c(=O)c(C(=O)Nc2cc(C)ccn2)c(O)c2ccccc21,6%,-6%,-1%,12%,-7%
CN1CCC(O)(c2ccc(F)cc2)C(C(=O)c2ccc(F)cc2)C1 (configuration not stated),-23%,u,3%,27µM*,x
Nc1c(C(=O)NC2CCCC2)c2nc3ccccc3nc2n1CC1CCCO1 (configuration not stated),2%,15µM*,-4%,7.3µM*,15µM*
Nc1nc(O)c(-c2ccccc2)o1,14%,-5%,1%,1%,x
C=CCN1C(=O)NC(=O)/C(=C/c2ccc(OC)c(COc3ccc(NC(C)=O)cc3)c2)C1=O,-2%,16µM*,-5%,u,15%
CCC(=NC1CCN(Cc2ccccc2)CC1)c1c(O)[nH]c(=O)[nH]c1=O,-3%,-5%,-2%,12%,u
c1ccc(Nc2ccc(Nc3ccccc3)cc2)cc1,22%,u,-21%,-39%,u
O=C(Oc1cccc2cccnc12)c1ccccc1,1.4µM*,u,u,u,x
COc1ccc(N2C(=O)/C(=C/c3ccc(C)o3)C(=O)NC2=S)cc1,-14%,-6%,-4%,1%,25%
CCOP(=O)(OCC)c1nc(-c2ccccc2)oc1NCc1ccccc1,44%,4%,-2%,7%,u
CC1(C)C(=O)C=C[C@@]2(C)C1=C(O)C(=O)[C@@]1(C)C2CC[C@@]2(C)C(c3ccoc3)C[C@H]3O[C@@]321 (some centres not stated),8.9µM*,x,10µM*,x,x
Cc1ccc(C=C2C(Cl)=C(Cl)C(Cl)=C2Cl)cc1,-4%,u,-1%,u,u
CCCCCCCCn1sccc1=O,0.45µM*,10µM*,0.63µM*,21µM*,u
Nn1c(COc2ccc(Cl)cc2)n[nH]c1=S,u,-3%,6%,3%,4%
COc1ccc(Cn2c(N)c(C(=O)NCc3ccco3)c3nc4ccccc4nc32)cc1OC,27%,0.52µM*,-9%,u,u
O=[N+]([O-])c1ccc(N2CCNCC2)c(Cl)c1,-13%,-4%,-1%,7.3µM*,-10%
Cc1nn(C(C)(C)C)c(C)c1/C=N/OC(=O)Nc1ccc(Cl)c(Cl)c1,0.22µM*,-22%,1µM*,5%,-21%
SMILES,RORgamma inh,SW480 rereplic,VP16 counter,MCF10A rereplic,ELG1 repair inh
c1ccc(CN2CCC3(CCNCC3)CC2)cc1,-15%,x,-2%,x,x
CC(C)C1C(c2ccccc2)N(C)C(c2ccccc2)CC1(O)c1ccccc1 (configuration not stated),-26%,u,0%,5.2µM*,-7%
CC(=O)c1c(C)n(CC2CCCO2)c2ccc(O)cc12 (configuration not stated),-17%,u,8%,u,-10%
C/C(=N\NC(=O)c1ccccc1O)c1c(O)n(Cc2ccccc2)c(=O)[nH]c1=O,16µM*,-3%,-16%,0%,u
S=c1[nH]nc(-c2ccccc2)n1C1C=CCCC1 (configuration not stated),-127%,0%,2.8µM*,19%,0%
CC(C)(C)c1ccc(CSc2cnn(C(C)(C)C)c(=O)c2Cl)cc1,u,1%,-79%,4%,u
COC(=O)[C@H]1[C@H]2C[C@@H]3c4[nH]c5cc(OC)ccc5c4CCN3C[C@H]2C[C@@H](OC(=O)/C=C/c2cc(OC)c(OC)c(OC)c2)[C@@H]1OC,x,18µM*,x,5.8µM*,-16%
NC(N)=N/N=C/c1ccc(N2CCOCC2)cc1,-5%,6.5µM*,-14%,u,-14%
Cc1cc(C)cc(C(=O)OC2C[C@H]3CC[C@@H](C2)N3C)c1 (some centres not stated),-9%,x,3%,x,x
COc1ccc(C2=CC(c3ccc4c(c3)OCO4)c3c(c4ccccc4oc3=O)O2)cc1OC (configuration not stated),x,6.5µM*,x,2.6µM*,x
Cc1ccsc1/C=N/NC(=O)c1cccc(S(=O)(=O)Nc2ccccc2Cl)c1,2.5µM*,-3%,3.2µM*,2%,2%
Cc1cc(NC(=O)CCl)no1,2.5µM*,u,u,u,u
COc1ccc(/C=C/C(=O)NC(=S)N2C[C@H]3C[C@H](C2)c2cccc(=O)n2C3)cc1,-21%,5%,8%,u,-1%
Oc1cc(Cl)cc(Cl)c1Cl,u,-39%,-23%,u,3%
COCCCn1c(=O)/c(=C\c2ccccc2OC(F)F)s/c1=C(/C#N)C(=O)NCCOC,-11%,u,0%,15µM*,0%
O=C(Nc1ccccc1)c1ccccc1I,26%,x,-12%,x,x
O=C(c1cc([N+](=O)[O-])ccc1N1CCNCC1)N1CCOCC1,-13%,-24%,-1%,-3%,18%
